HSF1 inhib: HSF1 inhibitors in luciferase reporter cells, primary screen, cell-based, NIH3T3, luminescence. 0.77% of 300,000 active. AID 2098, 2009. NIH3T3-HGL HSE-luciferase, MG132-induced, luminescence 8 h; active compounds read low. activity change, negative = inhibition, % at 7.5 µM (by protocol);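 active = more than half of replicate wells show activity change below -50%, luminescence cut by over half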;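 also: luciferase reports HSF-1 transcriptional activity via heat shock element; 0% = median of DMSO wells and -100% = zero luminescence signal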
HSF-1 act: HSF-1 activators, primary screen, NIH3T3-HGL cells, MG132 stress, luminescence, single point; activation, % at 9 µM; NIH3T3-HGL HSF-1 luciferase reporter, 8 h; 100% = twice DMSO control signal; 1.7% of 300,000 active;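 active = mean replicate activation of at least 50% with a set share of replicates each reaching 50%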;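 also: 0% = median of the neutral control wells and 100% = twice that signal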
TLR4-MyD88 BLA: inhibitors of TLR4-MyD88 association in cells, primary screen, cell-based, HeLa CL3-4, BLA complementation, FRET ratio. Toll-like receptor 4 (Homo sapiens) + Myeloid differentiation primary response protein …. HeLa CL3-4 TLR4/MyD88 BLA complementation. inhibition, % at 8.4 µM. 0.18% of 200,000 active; in the data active = inhibition above about 25%;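 also: 0% = vehicle and 100% = reference inhibitor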
NOD2-RIPK2 inh: NOD2-RIPK2 binding disruptors in cells, primary screen, fluorescence, CHO cells, BLA complementation; Receptor-interacting serine/threonine-protein kinase 2 (Homo sapiens), O43353; CCF4 ratio; inhibition, % at 4.98 µM; 0.38% of 360,000 active; in the data active = inhibition above about 21%;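 also: 0% = vehicle only and 100% = reference blocker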
TLR9-MyD88 block: inhibitors of TLR9-MyD88 association in cells, primary screen, cell-based, CHO, BLA complementation, fluorescence; CCF4 FRET ratio; Toll-like receptor 9 (Homo sapiens) + Myeloid differentiation primary response protein …; inhibition, % at 4.98 µM; 0.21% of 340,000 active; AID 504734, 2011;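 active = inhibition above the mean over all tested compounds plus 3 SD, cut at about 21% in these data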;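 also: 0% = DMSO only wells and 100% = clavulanate BLA inhibitor control wells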
TLR4-MyD88 conf: TLR4-MyD88 association inhibitors, retest, confirmation, cell-based, HeLa CL3-4, BLA complementation, FRET ratio; 50% of 350 active; CCF4 FRET ratio; inhibition, % at 8.4 µM; shares compounds with TLR4-MyD88 BLA;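 active = mean inhibition across three repeat runs above about 25% carried over from the earlier screen, limit read from the data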;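 also: plate controls were DMSO only for no effect and clavulanic acid blocking BLA at full dose for full effect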
BLA inh HeLa: inhibits beta-lactamase activity, counter-screen to TLR4-MyD88 binding inhibitors; shares compounds with TLR4-MyD88 BLA; HeLa BLA reporter, CCF4 FRET ratio; inhibition, % at 8.4 µM; 63% of 350 active;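 active = mean inhibition over three repeats above about 26% taken from the earlier screen, limit read from the data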;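 also: HeLa cells stably expressing beta-lactamase reporter as counterscreen for TLR4-MyD88 inhibitors; 0% = DMSO and 100% = clavulanic acid full inhibition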
TLR9-MyD88 cf: TLR9-MyD88 association inhibitors, retest, confirmation, cell-based, CHO, BLA complementation, fluorescence, triplicate; inhibition, % at 4.98 µM; shares compounds with TLR9-MyD88 block; CCF4 FRET ratio; 51% of 680 active;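 active = mean inhibition across three repeats above about 21% taken from the earlier screen, limit read from the data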;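 also: blue over green emission ratio reports constitutive TLR9 MyD88 association via BLA complementation; 0% = DMSO vehicle wells and 100% = clavulanate BLA inhibitor wells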
BLA counter: beta-lactamase reporter inhibitors in CHO cells, artefact control for TLR9-MyD88 binding inhibitor project, cell-based, fluorescence; shares compounds with TLR9-MyD88 block; AID 540251, 2011; inhibition, % at 4.98 µM; CHO-BLA cells, CCF4 FRET ratio, BLA reporter; 7% of 680 active;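 active = mean inhibition above a 50% cutoff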;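 also: counterscreen of TLR9-MyD88 hits on CMV-driven BLA in CHO-K1 cells; 0% = DMSO alone and 100% = clavulanate blocking BLA; higher means less blue over green ratio so more BLA blockade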
TLR9 CHO cytotox: CHO cell viability loss – luminescence, single concentration, cytotoxicity control for TLR9-MyD88 binding inhibitor project; shares compounds with TLR9-MyD88 block; TLR9-MyD88 CHO cells cytotoxicity; inhibition, % at 4.98 µM; 39% of 680 active; AID 588336, 2011; in the data active = inhibition above about 11%
* hit, by the source's call; · = not tested or not shown. An excerpt weighted towards active compounds, which were near 2.4% of everything screened.

SMILES	HSF1 inhib	HSF-1 act	TLR4-MyD88 BLA	NOD2-RIPK2 inh	TLR9-MyD88 block	TLR4-MyD88 conf	BLA inh HeLa	TLR9-MyD88 cf	BLA counter	TLR9 CHO cytotox
CCN(CC)c1ccc(/C=C(/C#N)c2nc3ccc(C)cc3[nH]2)c(OC(C)C)c1	-3	1	35*	34*	23*	13	36*	21*	21	5
NC(=O)N/N=C/c1ccc(-c2ccc([N+](=O)[O-])cc2)o1	4	14	·	9	-1	·	·	·	·	·
CCN(CC)S(=O)(=O)c1ccc(NCCc2ccccn2)nc1	1	-12	·	-7	3	·	·	·	·	·
O=C(Nc1nnc([C@@H]2C[C@H](O)[C@@H](CO)O2)s1)NC(c1ccccc1)c1ccccc1	·	·	·	-7	·	·	·	·	·	·
CC(=O)Nc1sc(/C(C#N)=C\c2cccc(Cl)c2)nc1-c1ccc(C)cc1	5	3	31*	20	32*	86*	112*	80*	81*	2
CC1CC(=O)N(c2ccc(NCCc3ccccc3)c([N+](=O)[O-])c2)C1=O (centres undefined)	20	23	-7	2	5	·	·	·	·	·
Cc1cccc(NC2=Nc3ccccc3N3C2=Nc2c(c(C)nn2-c2ccccc2)C3c2ccc(O)c(O)c2)c1 (centres undefined)	13	19	62*	14	30*	52*	85*	47*	55*	-5
O=c1nc(/C=C/c2ccc(O)c(O)c2)oc2ccccc12	19	28	·	3	-3	·	·	·	·	·
CCc1ccccc1Nc1nc(N)nc(COC(=O)C2CCN(C(=O)c3ccc(F)cc3)CC2)n1	·	·	·	0	-1	·	·	·	·	·
Brc1cc(Br)c2nc(-c3ccc(N4CCOCC4)cc3)ccc2c1	·	·	29*	27*	40*	14	30*	43*	46	4
O=C(NC(Cc1ccccc1)C(=O)Oc1ccc2c(C(F)(F)F)cc(=O)oc2c1)OCc1ccccc1 (centres undefined)	-4	-9	39*	71*	59*	32*	67*	34*	44	2
O=C(O)c1ccccc1-c1ccc(/C=C/c2cc(C(F)(F)F)[nH]c(=O)n2)o1	9	10	26*	20	39*	19	33*	25*	32	1
CCN(CC)c1ccc2cc(NC(=O)CCC(=O)O)c(=O)oc2c1	2	20	58*	79*	68*	61*	83*	50*	57*	1
COc1ccc(/C=N/Nc2ccc(C(=O)O)cc2)c(OC)c1OC	0	1	·	-5	-3	·	·	·	·	·
CN(C)S(=O)(=O)c1ccc(C(=O)Nc2nc(-c3cccs3)cs2)cc1	5	10	-3	-5	5	·	·	·	·	·
O=[N+]([O-])c1ccc(N/N=C\c2ccccc2OCc2ccccc2)cc1	-4	5	28*	18	31*	23	50*	22*	26	4
CCOc1cc(C(C(=O)NCC2CCCO2)N(C(=O)Cn2nnc3ccccc32)c2ccccc2C(C)=O)ccc1O (centres undefined)	-5	2	·	-7	-4	·	·	·	·	·

From PubChem
